Records with an inconclusive call do not appear. Activity calls are given as the source filed them. Calls follow the shape of the dose curve; as a rule, active = well fitted curve in the direction sought with a large enough effect; inconclusive = small, poorly fitted or top-dose-only effect, or another doubt; inactive = no such curve, though single readings can be large; an effect the other way counts as inactive or inconclusive.
What was measured:
[1] = Cell Viability - LYMP2-001 (AID 921); also: series mostly up to about 92 µM; nearly all actives have a fitted effect of over 70% in size
How it was run: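 Human lymphoblastoid LYMP2-001 cells, 2500 per well, in complete medium, treated 24 h at 37 C. Viability from cellular ATP by CellTiter-Glo luminescence; AC50 from Hill-equation fits of qHTS concentration-response.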

[2] = MultiTox-Fluor Cytotoxicity Assay - LYMP1-001 - Dead Cells (AID 946)
How it was run: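 In this qHTS, 15 uM tetraoctylammonium bromide defined 100% and DMSO defined basal activity. Lymphoblastoid cells (LYMP1-001, 2500 per well) received compound for 16 hr at 37 C before a fluorogenic dead-cell substrate readout at 485/520 nm.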

[3] = Cell Viability - LYMP1-002 - Assay at 16 hr (AID 948)
How it was run: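 LYMP1-002 human lymphoblastoid cells, 2500/well, were treated with compounds for 16 hr at 37 C in complete medium. Viability was read as intracellular ATP by CellTiter-Glo luminescence, and AC50 was derived from a Hill fit to concentration-response data.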

[4] = MultiTox-Fluor Cytotoxicity Assay - LYMP1-002 - Live Cells (AID 955);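 also: cells exposed to compound for 16 hours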
How it was run: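 Cells were seeded at 2500 per well and incubated 5 hr. Compounds were then added for 16 hr at 37 C, followed by MultiTox-Fluor reagent for 60 min at room temperature and fluorescence reading of viable-cell protease signal.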

[5] = MultiTox-Fluor Cytotoxicity Assay - LYMP1-002 - Dead Cells (AID 960);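 also: cells exposed to compound for 16 h at 37 °C; nearly all actives have a fitted effect of over 60% in size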
How it was run: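 Cells were plated, rested 5 hr, then treated with compound dilution series for 16 hr at 37 C. After adding substrate reagent and 60 min at room temperature, dead-cell protease fluorescence gave concentration-response curves fitted by the Hill equation.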

[6] = MultiTox-Fluor Cytotoxicity Assay - LYMP1-003 - Dead Cells (AID 961);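 also: cells exposed to compound for 16 h at 37 °C; nearly all actives have a fitted effect of over 70% in size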
How it was run: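 Acute toxicity is scored as increased dead-cell protease activity in human lymphoblastoid LYMP1-003 cells after 16 h compound exposure in complete culture medium. Activity is normalized to DMSO basal and 15 uM tetraoctylammonium bromide as full response.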

[7] = MultiTox-Fluor Cytotoxicity Assay - LYMP1-003 - Live Cells (AID 962);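 also: cells exposed to compound for 16 hours at 37 °C; cytotoxic hits lower the live-cell protease signal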
How it was run: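 Acute cytotoxicity is scored as a drop in live-cell protease activity in human lymphoblastoid LYMP1-003 cells after 16 hr compound exposure at 37 C. AC50 values come from Hill-equation modelling of concentration-response data.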

[8] = Cell Viability - LYMP1-003 - Assay at 40 hr (AID 964); also: series mostly up to about 92 µM; nearly all actives have a fitted effect of over 60% in size
How it was run: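 Luminescent ATP signal (CellTiter-Glo) served as the viability read-out after 40 hr compound treatment of human lymphoblastoid LYMP1-003 cells at 37 C. Decreases in ATP were fitted with the Hill equation to give AC50.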

[9] = Cell Viability - LYMP2-003 (AID 965);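 also: cells exposed to compounds for 24 h before reading; nearly all actives have a fitted effect of over 50% in size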
How it was run: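 Human lymphoblastoid LYMP2-003 cells, 2500/well, exposed to compounds for 24 h at 37 C in complete medium. Viability read as intracellular ATP by CellTiter-Glo luminescence; AC50 from Hill-equation fits of qHTS concentration-response data.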

[10] = Cell Viability - LYMP2-004 (AID 966); also: nearly all actives have a fitted effect of over 65% in size
How it was run: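 qHTS cytotoxicity: human lymphoblastoid line, 24 hr compound treatment, 37 C, complete medium. Viability read as cellular ATP via luciferase luminescence; tetraoctylammonium bromide served as positive control.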

[11] = Cell Viability - LYMP2-005 (AID 967); also: series mostly up to about 92 µM
How it was run: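 Human lymphoblastoid LYMP2-005 cells, 2,500 per well in complete medium, rested 5 h at 37C then compound-treated 24 h at 37C. Intracellular ATP read by CellTiter-Glo luminescence after 30 min at room temperature; AC50 from Hill-equation fits of concentration-response data.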

[12] = Cell Viability - LYMP2-009 (AID 968); also: series mostly up to about 92 µM; nearly all actives have a fitted effect of over 55% in size
[13] = Cell Viability - LYMP2-011 (AID 969); also: nearly all actives have a fitted effect of over 60% in size
How it was run: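 In this qHTS cytotoxicity format, compounds are tested across concentrations on human lymphoblastoid cells in complete medium for 24 hours at 37 C. Viability is taken as cellular ATP measured by luciferase luminescence.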

[14] = Cell Viability - LYMP2-013 (AID 970); also: series mostly up to about 92 µM; nearly all actives have a fitted effect of over 55% in size
How it was run: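 Cytotoxicity is scored as a concentration-dependent drop in intracellular ATP in human lymphoblastoid cells after 24 hr compound exposure at 37 C. ATP is quantified by luciferase luminescence, and AC50 values come from Hill-equation modeling.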

[15] = Cell Viability - LYMP2-015 (AID 971); also: nearly all actives have a fitted effect of over 55% in size
How it was run: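 Cells are seeded at 2500 per well and incubated 5 hr at 37 C. Compounds are added across a concentration series for 24 hr at 37 C. CellTiter-Glo is added, and luminescence is read after 30 min at room temperature.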

[16] = Cell Viability - LYMP2-017 (AID 972); also: series mostly up to about 92 µM; nearly all actives have a fitted effect of over 55% in size
How it was run: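 Cytotoxicity is scored as a concentration-dependent drop in cellular ATP in a human lymphoblastoid line after 24 hr treatment at 37 C. Values are AC50s from Hill-equation modelling.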

[17] = Cell Viability - LYMP2-019 (AID 973); also: nearly all actives have a fitted effect of over 55% in size
How it was run: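 Cytotoxicity is scored as a concentration-dependent drop in cellular ATP after cells (2500/well) receive compound for 24 hr at 37 C. Tetraoctylammonium bromide serves as positive control.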

[18] = Cell Viability - LYMP2-021 (AID 974)
How it was run: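 Loss of cellular ATP, measured with a luciferase-based CellTiter-Glo readout, serves as the toxicity signal in human lymphoblastoid cells treated for 24 hours at 37 C. Potency is reported as AC50 from a standard Hill model.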

[19] = Cell Viability - LYMP2-023 (AID 975)
How it was run: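 Steps: seed 2500 human lymphoblastoid cells per well, incubate 5 hr at 37 C, add compound for 24 hr at 37 C, add CellTiter-Glo, hold 30 min at room temperature, read luminescence. AC50 derived by Hill modelling.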

[20] = Cell Viability - LYMP2-025 (AID 976); also: series mostly up to about 92 µM
How it was run: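 Acute cytotoxicity is scored as a concentration-dependent fall in intracellular ATP, measured by luciferase luminescence, in human lymphoblastoid LYMP2-025 cells exposed to compound for 24 hours at 37 C. AC50 values come from standard Hill fits.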

[21] = Cell Viability - LYMP2-002 (AID 977);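 also: series mostly up to about 92 µM; compound exposure lasted 24 h at 37 °C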
How it was run: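 Human lymphoblastoid cells, 2500/well, complete medium; 5 h 37 C settle; compound 24 h 37 C; CellTiter-Glo, 30 min RT; luminescence. Decrease in ATP = cytotoxicity; AC50 via Hill equation.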

[22] = Cell Viability - LYMP2-006 (AID 978); also: series mostly up to about 92 µM; nearly all actives have a fitted effect of over 60% in size
How it was run: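 Human lymphoblastoid cells (LYMP2-006), 2500/well in complete medium, were treated with compound for 24 hr at 37 C. Cellular ATP was read by CellTiter-Glo luminescence after 30 min, and AC50 values came from Hill-equation fits of concentration-response data.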

[23] = Cell Viability - LYMP2-007 (AID 979)
How it was run: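 Cells are seeded at 2500 per well and rested 5 hr. Compounds are then added over a concentration series for 24 hr at 37 C. CellTiter-Glo is added for 30 min at room temperature before luminescence reading.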

Measured: Potency

CCCOC(=O)c1ccccc1C(=O)OCCC
inactive: [1] | [2] | [3] | [4] | [5] | [6] | [7] | [8] | [9] | [10] | [11] | [12] | [13] | [14] | [15] | [16] | [17] | [18] | [19] | [20] | [21] | [22] | [23]

From PubChem BioAssay (NCATS)
